This is part of a sample that, as a whole, favours compounds with a hit. Of some 83,000 tested, about 20% had one in any assay.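 96-well plates, one dose, 48 hours. Percent growth reported; active if below 10.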 A number with no mark means an inactive call. Activity calls are given as the source filed them.
Key:
Test in all cases: NCI-60 one-dose screen, 48 h (100 = growth as untreated, 0 = no growth, -100 = all killed)
Conditions in all cases: 10 µM unless noted
SK-MEL-2 melanoma = test system: SK-MEL-2 melanoma
EKVX NSCLC = test system: EKVX NSCLC
SN12C renal = test system: SN12C renal
UO-31 renal = test system: UO-31 renal
TK-10 renal = test system: TK-10 renal
ACHN renal = test system: ACHN renal
A498 renal = test system: A498 renal
CCRF-CEM leukemia = test system: CCRF-CEM leukemia
MOLT-4 leukemia = test system: MOLT-4 leukemia

Compound | growth (SK-MEL-2 melanoma) | growth (EKVX NSCLC) | growth (SN12C renal) | growth (UO-31 renal) | growth (TK-10 renal) | growth (ACHN renal) | growth (A498 renal) | growth (CCRF-CEM leukemia) | growth (MOLT-4 leukemia)
Clc1ccc2c(NCCCNc3nc(-n4ccnc4)nc4ccccc34)ccnc2c1 | 103% | 70.3% | 84.4% | 78.8% | 102% | 97.7% | 78.2% | 75.2% | 68%
CC(=O)c1cc2c(N)c(C(=O)Nc3ccccc3)sc2nc1C | 33.3% | 70.1% | 90.8% | 90.8% | 76.4% | 91.7% | 22% | 84.5% | 85.6%
O=c1ccccc(-c2ccc(Br)cc2)c1O | 12% | 6.92% (active) | 6.62% (active) | -10.6% (active) | 21.5% | 6.35% (active) | 31.7% | 3.29% (active) | 5.09% (active)
COc1cc(-c2nn(-c3ccc(C)cc3)cc2C(=O)O)ccc1O | 93.5% | 88.3% | 99.8% | 74.7% | 133% | 97.5% | 110% | 97.5% | 83.2%
N#Cc1nnn(-c2ccc(S(N)(=O)=O)cc2)c1NCC(=O)c1ccccc1 | 97.8% | 90.9% | 97.1% | 78.9% | 107% | 99.5% | 101% | 83.6% | 89.9%
CC(=O)c1cc2c(N)c(C(=O)Nc3cccc4ccccc34)sc2nc1C | 36.5% | 46.4% | 40.9% | 42.9% | 56.2% | 47.6% | 13.6% | 6.95% (active) | 24%
Clc1ccc2nc3nc4ccc[nH]c4cc3c2c1 | 88.5% | 68.2% | 90.8% | 78.4% | 43.1% | 85.9% | 109% | 71.4% | 80.5%
CCCCCC(=O)Oc1ccc(/C(=C(\C)c2ccc(OC)cc2)c2ccc(OCCN3CCCCC3)cc2)cc1 | 64.7% | 58.5% | 73.8% | 56.2% | 92.7% | 74.4% | 92.3% | 56.7% | 25.1%
CC[N+](CC)=c1sc2c(s1)C(c1ccc(Cl)cc1)Oc1ccc(Cl)cc1-2 (stereo unspecified) | -31.3% (active) | 16.4% | 5.19% (active) | 70.5% | 44% | 88.5% | 28.6% | -17% (active) | -10.1% (active)

From PubChem BioAssay (NCI)
